Laboratory results reported in article PMC11062922 (Nature Chemical Biology, 2023).
Where two headings read alike, the source gives them in different places.

What was measured:
Settings in all cases: read-out: apparent Kd, n = 1
MAPK10 = tested on: MAPK10
PBK = tested on: PBK
PDGFRB = tested on: PDGFRB
[1] = compound concentrations:100 nM and 1000 nM (sheet 'Lestaurtinib' of Supplementary Table 1),run:Lestaurtinib_02487_R1,Plate:MR012
[2] = compound concentrations:100 nM and 1000 nM (sheet 'Lestaurtinib' of Supplementary Table 1),run:Lestaurtinib_02584_R1,Plate:MR017
[3] = compound concentrations:100 nM and 1000 nM (sheet 'Lestaurtinib' of Supplementary Table 1),run:Lestaurtinib_02584_R3,Plate:MR017
[4] = compound concentrations:100 nM and 1000 nM (sheet 'Lestaurtinib' of Supplementary Table 1),run:Lestaurtinib_02601_R1,Plate:MR018
[5] = compound concentrations:100 nM and 1000 nM (sheet 'Lestaurtinib' of Supplementary Table 1),run:Lestaurtinib_02606_R3,Plate:MR019
[6] = compound concentrations:100 nM and 1000 nM (sheet 'Lestaurtinib' of Supplementary Table 1),run:Lestaurtinib_02724_R2,Plate:MR021
[7] = compound concentrations:100 nM and 1000 nM (sheet 'Lestaurtinib' of Supplementary Table 1),run:Lestaurtinib_02741_R2,Plate:MR023
[8] = compound concentrations:100 nM and 1000 nM (sheet 'Lestaurtinib' of Supplementary Table 1),run:Lestaurtinib_02748_R3,Plate:MR024
[9] = compound concentrations:100 nM and 1000 nM (sheet 'Lestaurtinib' of Supplementary Table 1),run:Lestaurtinib_02766_R1,Plate:MR027
[10] = compound concentrations:100 nM and 1000 nM (sheet 'Lestaurtinib' of Supplementary Table 1),run:Lestaurtinib_02795_R3,Plate:MR022
[11] = compound concentrations:100 nM and 1000 nM (sheet 'Lestaurtinib' of Supplementary Table 1),run:Lestaurtinib_02896_R3,Plate:MR030
[12] = compound concentrations:100 nM and 1000 nM (sheet 'Lestaurtinib' of Supplementary Table 1),run:Lestaurtinib_03172_R1,Plate:MR031
[13] = compound concentrations:100 nM and 1000 nM (sheet 'Lestaurtinib' of Supplementary Table 1),run:Lestaurtinib_03172_R2,Plate:MR031
[14] = compound concentrations:100 nM and 1000 nM (sheet 'Lestaurtinib' of Supplementary Table 1),run:Lestaurtinib_03252_R1,Plate:MR032
[15] = compound concentrations:100 nM and 1000 nM (sheet 'Lestaurtinib' of Supplementary Table 1),run:Lestaurtinib_03252_R2,Plate:MR032
[16] = compound concentrations:100 nM and 1000 nM (sheet 'Lestaurtinib' of Supplementary Table 1),run:Lestaurtinib_02741_R1,Plate:MR023
[17] = compound concentrations:100 nM and 1000 nM (sheet 'Lestaurtinib' of Supplementary Table 1),run:Lestaurtinib_02896_R2,Plate:MR030

Lestaurtinib
potency estimated from few doses (MAPK10; compound concentrations:100 nM and 1000 nM (sheet 'Lestaurtinib' of Supplementary Table 1),run:Lestaurtinib_02473_R2,Plate:MR010): 755 nM | potency estimated from few doses (MAPK10; compound concentrations:100 nM and 1000 nM (sheet 'Lestaurtinib' of Supplementary Table 1),run:Lestaurtinib_02473_R3,Plate:MR010): 882 nM | potency estimated from few doses (MAPK10; compound concentrations:100 nM and 1000 nM (sheet 'Lestaurtinib' of Supplementary Table 1),run:Lestaurtinib_02482_R1,Plate:MR011): 469 nM | potency estimated from few doses (MAPK10; compound concentrations:100 nM and 1000 nM (sheet 'Lestaurtinib' of Supplementary Table 1),run:Lestaurtinib_02482_R2,Plate:MR011): 898 nM | potency estimated from few doses (MAPK10; compound concentrations:100 nM and 1000 nM (sheet 'Lestaurtinib' of Supplementary Table 1),run:Lestaurtinib_02482_R3,Plate:MR011): 612 nM | potency estimated from few doses (MAPK10; [1]): 798 nM | potency estimated from few doses (MAPK10; compound concentrations:100 nM and 1000 nM (sheet 'Lestaurtinib' of Supplementary Table 1),run:Lestaurtinib_02487_R2,Plate:MR012): 744 nM | potency estimated from few doses (MAPK10; compound concentrations:100 nM and 1000 nM (sheet 'Lestaurtinib' of Supplementary Table 1),run:Lestaurtinib_02566_R1,Plate:MR014): 712 nM | potency estimated from few doses (MAPK10; compound concentrations:100 nM and 1000 nM (sheet 'Lestaurtinib' of Supplementary Table 1),run:Lestaurtinib_02572_R1,Plate:MR015): 896 nM | potency estimated from few doses (MAPK10; compound concentrations:100 nM and 1000 nM (sheet 'Lestaurtinib' of Supplementary Table 1),run:Lestaurtinib_02577_R2,Plate:MR016): 636 nM | potency estimated from few doses (MAPK10; compound concentrations:100 nM and 1000 nM (sheet 'Lestaurtinib' of Supplementary Table 1),run:Lestaurtinib_02577_R3,Plate:MR016): 743 nM | potency estimated from few doses (MAPK10; [2]): 744 nM | potency estimated from few doses (MAPK10; [3]): 692 nM | potency estimated from few doses (MAPK10; [4]): 819 nM | potency estimated from few doses (MAPK10; [5]): 845 nM | potency estimated from few doses (MAPK10; compound concentrations:100 nM and 1000 nM (sheet 'Lestaurtinib' of Supplementary Table 1),run:Lestaurtinib_02624_R1,Plate:MR020): 802 nM | potency estimated from few doses (MAPK10; compound concentrations:100 nM and 1000 nM (sheet 'Lestaurtinib' of Supplementary Table 1),run:Lestaurtinib_02624_R2,Plate:MR020): 1320 nM | potency estimated from few doses (MAPK10; compound concentrations:100 nM and 1000 nM (sheet 'Lestaurtinib' of Supplementary Table 1),run:Lestaurtinib_02624_R3,Plate:MR020): 818 nM | potency estimated from few doses (MAPK10; compound concentrations:100 nM and 1000 nM (sheet 'Lestaurtinib' of Supplementary Table 1),run:Lestaurtinib_02724_R1,Plate:MR021): 870 nM | potency estimated from few doses (MAPK10; [6]): 518 nM | potency estimated from few doses (MAPK10; compound concentrations:100 nM and 1000 nM (sheet 'Lestaurtinib' of Supplementary Table 1),run:Lestaurtinib_02724_R3,Plate:MR021): 573 nM | potency estimated from few doses (MAPK10; [7]): 929 nM | potency estimated from few doses (MAPK10; compound concentrations:100 nM and 1000 nM (sheet 'Lestaurtinib' of Supplementary Table 1),run:Lestaurtinib_02748_R1,Plate:MR024): 747 nM | potency estimated from few doses (MAPK10; compound concentrations:100 nM and 1000 nM (sheet 'Lestaurtinib' of Supplementary Table 1),run:Lestaurtinib_02748_R2,Plate:MR024): 824 nM | potency estimated from few doses (MAPK10; [8]): 1610 nM | potency estimated from few doses (MAPK10; compound concentrations:100 nM and 1000 nM (sheet 'Lestaurtinib' of Supplementary Table 1),run:Lestaurtinib_02765_R1,Plate:MR026): 795 nM | potency estimated from few doses (MAPK10; compound concentrations:100 nM and 1000 nM (sheet 'Lestaurtinib' of Supplementary Table 1),run:Lestaurtinib_02765_R3,Plate:MR026): 501 nM | potency estimated from few doses (MAPK10; [9]): 1530 nM | potency estimated from few doses (MAPK10; [10]): 886 nM | potency estimated from few doses (MAPK10; compound concentrations:100 nM and 1000 nM (sheet 'Lestaurtinib' of Supplementary Table 1),run:Lestaurtinib_02802_R2,Plate:MR029): 1410 nM | potency estimated from few doses (MAPK10; compound concentrations:100 nM and 1000 nM (sheet 'Lestaurtinib' of Supplementary Table 1),run:Lestaurtinib_02896_R1,Plate:MR030): 532 nM | potency estimated from few doses (MAPK10; [11]): 592 nM | potency estimated from few doses (MAPK10; [12]): 784 nM | potency estimated from few doses (MAPK10; [13]): 591 nM | potency estimated from few doses (MAPK10; [14]): 932 nM | potency estimated from few doses (MAPK10; [15]): 717 nM | potency estimated from few doses (MAPK10; compound concentrations:100 nM and 1000 nM (sheet 'Lestaurtinib' of Supplementary Table 1),run:Lestaurtinib_03260_R2,Plate:MR033): 671 nM | potency estimated from few doses (PBK; compound concentrations:100 nM and 1000 nM (sheet 'Lestaurtinib' of Supplementary Table 1),run:Lestaurtinib_02364_R3,Plate:MR002): 2310 nM | potency estimated from few doses (PBK; compound concentrations:100 nM and 1000 nM (sheet 'Lestaurtinib' of Supplementary Table 1),run:Lestaurtinib_02381_R2,Plate:MR004): 1820 nM | potency estimated from few doses (PBK; compound concentrations:100 nM and 1000 nM (sheet 'Lestaurtinib' of Supplementary Table 1),run:Lestaurtinib_02606_R1,Plate:MR019): 1970 nM | potency estimated from few doses (PBK; [5]): 2120 nM | potency estimated from few doses (PBK; [16]): 1530 nM | potency estimated from few doses (PBK; [8]): 1440 nM | potency estimated from few doses (PBK; [9]): 1690 nM | potency estimated from few doses (PBK; compound concentrations:100 nM and 1000 nM (sheet 'Lestaurtinib' of Supplementary Table 1),run:Lestaurtinib_02766_R3,Plate:MR027): 1760 nM | potency estimated from few doses (PBK; [17]): 1580 nM | potency estimated from few doses (PBK; [11]): 1970 nM | potency estimated from few doses (PBK; [12]): 1810 nM | potency estimated from few doses (PBK; compound concentrations:100 nM and 1000 nM (sheet 'Lestaurtinib' of Supplementary Table 1),run:Lestaurtinib_03172_R3,Plate:MR031): 1840 nM | potency estimated from few doses (PDGFRB; compound concentrations:100 nM and 1000 nM (sheet 'Lestaurtinib' of Supplementary Table 1),run:Lestaurtinib_02364_R1,Plate:MR002): 2200 nM | potency estimated from few doses (PDGFRB; compound concentrations:100 nM and 1000 nM (sheet 'Lestaurtinib' of Supplementary Table 1),run:Lestaurtinib_02381_R1,Plate:MR004): 1570 nM | potency estimated from few doses (PDGFRB; compound concentrations:100 nM and 1000 nM (sheet 'Lestaurtinib' of Supplementary Table 1),run:Lestaurtinib_02407_R3,Plate:MR005): 428 nM | potency estimated from few doses (PDGFRB; compound concentrations:100 nM and 1000 nM (sheet 'Lestaurtinib' of Supplementary Table 1),run:Lestaurtinib_02437_R2,Plate:MR007): 717 nM | potency estimated from few doses (PDGFRB; compound concentrations:100 nM and 1000 nM (sheet 'Lestaurtinib' of Supplementary Table 1),run:Lestaurtinib_02437_R3,Plate:MR007): 1300 nM | potency estimated from few doses (PDGFRB; compound concentrations:100 nM and 1000 nM (sheet 'Lestaurtinib' of Supplementary Table 1),run:Lestaurtinib_02438_R2,Plate:MR008): 2020 nM | potency estimated from few doses (PDGFRB; compound concentrations:100 nM and 1000 nM (sheet 'Lestaurtinib' of Supplementary Table 1),run:Lestaurtinib_02438_R3,Plate:MR008): 1360 nM | potency estimated from few doses (PDGFRB; compound concentrations:100 nM and 1000 nM (sheet 'Lestaurtinib' of Supplementary Table 1),run:Lestaurtinib_02443_R1,Plate:MR009): 1570 nM | potency estimated from few doses (PDGFRB; compound concentrations:100 nM and 1000 nM (sheet 'Lestaurtinib' of Supplementary Table 1),run:Lestaurtinib_02443_R3,Plate:MR009): 279 nM | potency estimated from few doses (PDGFRB; compound concentrations:100 nM and 1000 nM (sheet 'Lestaurtinib' of Supplementary Table 1),run:Lestaurtinib_02473_R1,Plate:MR010): 982 nM | potency estimated from few doses (PDGFRB; [1]): 998 nM | potency estimated from few doses (PDGFRB; compound concentrations:100 nM and 1000 nM (sheet 'Lestaurtinib' of Supplementary Table 1),run:Lestaurtinib_02496_R1,Plate:MR013): 1610 nM | potency estimated from few doses (PDGFRB; compound concentrations:100 nM and 1000 nM (sheet 'Lestaurtinib' of Supplementary Table 1),run:Lestaurtinib_02496_R3,Plate:MR013): 1530 nM | potency estimated from few doses (PDGFRB; compound concentrations:100 nM and 1000 nM (sheet 'Lestaurtinib' of Supplementary Table 1),run:Lestaurtinib_02566_R2,Plate:MR014): 1700 nM | potency estimated from few doses (PDGFRB; compound concentrations:100 nM and 1000 nM (sheet 'Lestaurtinib' of Supplementary Table 1),run:Lestaurtinib_02566_R3,Plate:MR014): 1620 nM | potency estimated from few doses (PDGFRB; compound concentrations:100 nM and 1000 nM (sheet 'Lestaurtinib' of Supplementary Table 1),run:Lestaurtinib_02577_R1,Plate:MR016): 1800 nM | potency estimated from few doses (PDGFRB; [2]): 1790 nM | potency estimated from few doses (PDGFRB; compound concentrations:100 nM and 1000 nM (sheet 'Lestaurtinib' of Supplementary Table 1),run:Lestaurtinib_02584_R2,Plate:MR017): 1590 nM | potency estimated from few doses (PDGFRB; [3]): 1990 nM | potency estimated from few doses (PDGFRB; [4]): 1820 nM | potency estimated from few doses (PDGFRB; compound concentrations:100 nM and 1000 nM (sheet 'Lestaurtinib' of Supplementary Table 1),run:Lestaurtinib_02601_R2,Plate:MR018): 1400 nM | potency estimated from few doses (PDGFRB; compound concentrations:100 nM and 1000 nM (sheet 'Lestaurtinib' of Supplementary Table 1),run:Lestaurtinib_02601_R3,Plate:MR018): 1970 nM | potency estimated from few doses (PDGFRB; [6]): 749 nM | potency estimated from few doses (PDGFRB; [16]): 1370 nM | potency estimated from few doses (PDGFRB; [7]): 1340 nM | potency estimated from few doses (PDGFRB; compound concentrations:100 nM and 1000 nM (sheet 'Lestaurtinib' of Supplementary Table 1),run:Lestaurtinib_02741_R3,Plate:MR023): 1830 nM | potency estimated from few doses (PDGFRB; compound concentrations:100 nM and 1000 nM (sheet 'Lestaurtinib' of Supplementary Table 1),run:Lestaurtinib_02768_R3,Plate:MR028): 1580 nM | potency estimated from few doses (PDGFRB; compound concentrations:100 nM and 1000 nM (sheet 'Lestaurtinib' of Supplementary Table 1),run:Lestaurtinib_02795_R1,Plate:MR022): 1320 nM | potency estimated from few doses (PDGFRB; [10]): 1600 nM | potency estimated from few doses (PDGFRB; compound concentrations:100 nM and 1000 nM (sheet 'Lestaurtinib' of Supplementary Table 1),run:Lestaurtinib_02802_R1,Plate:MR029): 1590 nM | potency estimated from few doses (PDGFRB; compound concentrations:100 nM and 1000 nM (sheet 'Lestaurtinib' of Supplementary Table 1),run:Lestaurtinib_02802_R3,Plate:MR029): 1930 nM | potency estimated from few doses (PDGFRB; [17]): 849 nM | potency estimated from few doses (PDGFRB; [11]): 573 nM | potency estimated from few doses (PDGFRB; [12]): 1130 nM | potency estimated from few doses (PDGFRB; [13]): 754 nM | potency estimated from few doses (PDGFRB; [14]): 1320 nM | potency estimated from few doses (PDGFRB; [15]): 970 nM | potency estimated from few doses (PDGFRB; compound concentrations:100 nM and 1000 nM (sheet 'Lestaurtinib' of Supplementary Table 1),run:Lestaurtinib_03260_R1,Plate:MR033): 1570 nM
